Source: PubChem BioAssay (Tox21)
Where “and” joins values, the source holds several entries; their conditions need not be identical. Equal values may be shown once. Inconclusive results are not listed. Entries that show only a call come without a potency. Some compounds were tested as several samples or in several runs, with calls that do not always agree. Calls of active or inactive are those of the source. Unless noted, the call rests on the fitted dose curve.

Assays:
[1] = Nuclear factor erythroid 2-related factor 2/antioxidant responsive element (Nrf2/ARE) small molecule agonists: qHTS cell viability counter screen in human keratinocytes (AID 1919968; active means well fitted curve in the direction sought with a large enough effect in the repeat runs; an effect the other way counts as inactive or inconclusive; further: nearly all actives have a fitted effect of over 55% in size)
Outline: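 After a 5 h attachment period, ARE-reporter keratinocytes were dosed with compounds in DMSO and then cultured 23 h at 37 C. Cell viability came from CellTiter-Fluor signal read after a further 1 h.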

[2] = Nuclear factor erythroid 2-related factor 2/antioxidant responsive element (Nrf2/ARE) small molecule agonists: luciferase reporter gene qHTS assay in human keratinocytes (AID 1919969); further: nearly all actives have a fitted effect of over 35% in size; further: potency means the concentration at half of the fitted maximal effect
[3] = molecular target: Gonadotropin-releasing hormone receptor (Homo sapiens) (UniProt P30968); test: Human gonadotropin-releasing hormone receptor (GnRHR) small molecule agonists, calcium flux assay in GnRHR-HEK293 cells (AID 1920063); further: nearly all actives have a fitted effect of over 35% in size
Sequence of Gonadotropin-releasing hormone receptor (Homo sapiens) (P30968 whole entry, looked up): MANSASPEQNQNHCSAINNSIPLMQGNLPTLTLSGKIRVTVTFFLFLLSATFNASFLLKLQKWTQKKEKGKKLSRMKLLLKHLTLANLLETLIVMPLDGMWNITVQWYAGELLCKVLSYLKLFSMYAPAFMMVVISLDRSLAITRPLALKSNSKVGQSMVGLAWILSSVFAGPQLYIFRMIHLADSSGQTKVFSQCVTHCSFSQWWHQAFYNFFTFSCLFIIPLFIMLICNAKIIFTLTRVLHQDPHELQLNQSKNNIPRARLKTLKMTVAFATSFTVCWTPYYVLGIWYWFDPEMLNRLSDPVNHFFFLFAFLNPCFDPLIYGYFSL
Outline: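 We seeded human GnRHR-expressing HEK293 cells for 18 hours, loaded them with calcium dye for an hour at 37 C, added test compounds, and recorded fluorescence intensity kinetically for three minutes.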

[4] = molecular target: KiSS-1 receptor (Homo sapiens) (UniProt Q969F8); test: Human kisspeptin (KISS1R) small molecule agonists, calcium flux assay in KISS1R-HEK293 cells (AID 1920064; active means well fitted curve in the direction sought with a large enough effect in the repeat runs; an effect the other way counts as inactive or inconclusive)
Sequence of KiSS-1 receptor (Homo sapiens) (Q969F8 whole entry, looked up): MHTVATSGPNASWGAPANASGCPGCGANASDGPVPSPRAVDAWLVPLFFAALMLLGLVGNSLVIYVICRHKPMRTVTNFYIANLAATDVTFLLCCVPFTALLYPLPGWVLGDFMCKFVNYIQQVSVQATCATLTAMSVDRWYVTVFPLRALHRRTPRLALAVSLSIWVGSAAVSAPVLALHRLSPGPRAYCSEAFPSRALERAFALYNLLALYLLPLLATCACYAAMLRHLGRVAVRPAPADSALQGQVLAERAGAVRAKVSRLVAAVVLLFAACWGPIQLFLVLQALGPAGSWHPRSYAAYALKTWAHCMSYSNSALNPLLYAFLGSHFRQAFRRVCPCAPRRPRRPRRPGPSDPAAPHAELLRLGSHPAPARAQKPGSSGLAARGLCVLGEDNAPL
Outline: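 Kinetic calcium assay, 1 s sampling over 3 min at Ex/Em 480/540, in HEK293 cells engineered with human KISS1R; compounds delivered in DMSO after 1 h dye loading.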

[5] = G protein-coupled receptor (GPCR) small molecule agonists, calcium flux assay: HEK293 wild type cell line counter screen (AID 1920065)
Outline: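 Calcium-sensitive dye, loaded 1 h at 37 C into cells cultured 18 h, reports compound-evoked calcium release as fluorescence (Ex/Em 480/540), measured over 3 min. Agonist mode; 15-point titrations, triplicate.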

[6] = p53 small molecule agonists, cell-based qHTS assay with human liver microsomes (AID 1963577);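 further: p53 response element beta-lactamase reporter cells with liver microsomes plus NADPH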
Outline: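 Steps: plate p53RE-bla cells, incubate 5 h at 37 C; add compound in DMSO; add microsomes (0.5 mg/mL final) and NADPH (0.5 mg/mL final); incubate 16 h at 37 C; add LiveBLAzer, 2 h RT; read fluorescence.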

[7] = p53 small molecule agonists, cell-based qHTS assay with rat liver microsomes (AID 1963578)
Outline: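 Metabolic activation is supplied by rat liver microsomes with NADPH (each 0.5 mg/mL final). p53RE-bla cells incubate with compound 16 h at 37 C; reporter activity is measured by LiveBLAzer fluorescence.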

[8] = p53 small molecule agonists, cell-based qHTS assay with human liver microsomes: qHTS cell viability counter screen (AID 1963579); further: nearly all actives have a fitted effect of over 45% in size
Outline: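 After the 460/530 nm beta-lactamase read, CellTiter-Glo was added to the same wells and luminescence measured after 30 min at room temperature, giving viability of p53RE-bla cells treated 16 h with compounds plus microsomes and NADPH.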

[9] = p53 small molecule agonists, cell-based qHTS assay with rat liver microsomes: qHTS cell viability counter screen (AID 1963580); further: nearly all actives have a fitted effect of over 45% in size
Outline: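 p53RE-bla HCT-116 cells were exposed 16 h at 37 C to compounds with rat liver microsomes (0.5 mg/mL) and NADPH (0.5 mg/mL). Viability was measured in the same wells as ATP content by CellTiter-Glo luminescence.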

[10] = p53 small molecule agonists, cell-based qHTS assay: qHTS cell viability counter screen (AID 1963581); further: nearly all actives have a fitted effect of over 45% in size
Outline: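 Following 5 h attachment, HCT-116 p53RE-bla cells took up compound for 16 h at 37 C; the reporter was read with B/G FRET substrate (2 h RT), and viability then via CellTiter-Glo ATP luminescence.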

[11] = p53 small molecule agonists, cell-based qHTS assay (AID 1963582; active means well fitted activation curve with a large enough effect in the signal ratio in the repeat runs, not every such curve was filed as active; the % refers to the signal ratio)
Outline: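 In this cell-based concentration-response screen, a p53 response element drives beta-lactamase; cells received DMSO-borne compounds after 5 h culture and were incubated a further 16 h before FRET substrate development.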

[12] = molecular target: 5-hydroxytryptamine receptor 2A (Homo sapiens) (UniProt P28223); test: 5-hydroxytryptamine receptor 2A (HTR2A) small molecule antagonists, cell-based qHTS assay (AID 1963586); further: nearly all actives have a fitted effect of over 45% in size
Sequence of 5-hydroxytryptamine receptor 2A (Homo sapiens) (P28223 whole entry, looked up): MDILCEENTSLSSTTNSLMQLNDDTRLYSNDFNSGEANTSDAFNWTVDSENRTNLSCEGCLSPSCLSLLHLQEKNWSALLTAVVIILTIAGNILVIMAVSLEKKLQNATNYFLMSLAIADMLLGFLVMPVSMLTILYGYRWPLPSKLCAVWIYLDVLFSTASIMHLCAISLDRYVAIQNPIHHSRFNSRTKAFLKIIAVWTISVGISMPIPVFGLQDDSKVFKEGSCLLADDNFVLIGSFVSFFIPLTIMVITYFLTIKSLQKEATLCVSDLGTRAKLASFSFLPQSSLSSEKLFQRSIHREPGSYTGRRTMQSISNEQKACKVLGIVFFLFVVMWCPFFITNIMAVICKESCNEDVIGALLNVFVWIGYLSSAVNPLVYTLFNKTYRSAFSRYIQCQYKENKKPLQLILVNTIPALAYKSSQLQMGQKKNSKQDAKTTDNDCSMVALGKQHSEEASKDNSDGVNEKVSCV
Outline: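 Antagonist-mode intracellular calcium assay: DOI (4 nM) added after 5 min compound pre-incubation at room temperature to dye-loaded HTR2A-CHO cells. Fluorescence followed for 3 min, sampled every second.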

[13] = molecular target: 5-hydroxytryptamine receptor 2A (Homo sapiens) (UniProt P28223); test: 5-hydroxytryptamine receptor 2A (HTR2A) small molecule agonists, cell-based qHTS assay (AID 1963587); further: nearly all actives have a fitted effect of over 30% in size
Outline: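 CHO cells stably expressing human HTR2A, plated 18 h, loaded with calcium dye 1 h at 37 C. Agonist mode: compounds added and intracellular calcium fluorescence recorded kinetically for 2 min at 1 sec intervals.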

[14] = molecular target: Muscarinic acetylcholine receptor M1 (Homo sapiens) (UniProt P11229); test: Cholinergic receptor muscarinic 1 (CHRM1) small molecule antagonists, cell-based qHTS assay (AID 1963588); further: nearly all actives have a fitted effect of over 40% in size
Sequence of Muscarinic acetylcholine receptor M1 (Homo sapiens) (P11229 whole entry, looked up): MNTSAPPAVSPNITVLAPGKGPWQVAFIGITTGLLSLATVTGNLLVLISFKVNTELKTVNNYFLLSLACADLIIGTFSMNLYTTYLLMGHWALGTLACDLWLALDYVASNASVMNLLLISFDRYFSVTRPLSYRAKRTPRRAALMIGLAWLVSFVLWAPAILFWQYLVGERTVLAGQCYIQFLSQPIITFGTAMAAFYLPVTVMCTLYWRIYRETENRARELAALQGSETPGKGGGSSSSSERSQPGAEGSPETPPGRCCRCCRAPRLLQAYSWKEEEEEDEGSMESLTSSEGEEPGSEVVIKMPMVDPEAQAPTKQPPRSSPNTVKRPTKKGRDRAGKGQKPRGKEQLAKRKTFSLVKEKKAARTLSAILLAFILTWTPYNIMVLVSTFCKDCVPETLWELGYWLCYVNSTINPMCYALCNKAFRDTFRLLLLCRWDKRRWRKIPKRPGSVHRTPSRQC
Outline: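 CHRM1-CHO calcium-flux assay, antagonist mode. Cells were seeded 18 h, dye-loaded 1 h at 37 C and given compound for 5 min at RT, then acetylcholine was added at 50nM. FDSS fluorescence was read 3 min; 15 concentrations, three runs.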

[15] = molecular target: Muscarinic acetylcholine receptor M1 (Homo sapiens) (UniProt P11229); test: Cholinergic receptor muscarinic 1 (CHRM1) small molecule agonists, cell-based qHTS assay (AID 1963589); further: nearly all actives have a fitted effect of over 35% in size
Outline: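 Measures agonist-induced intracellular calcium rise. Stable human CHRM1 CHO line, 1 h dye load at 37 C, compounds from DMSO, kinetic fluorescence read.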

[16] = cAMP Responsive Elements (CRE) small molecule agonists, cell-based qHTS assay (AID 1963590)
Outline: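 A CRE-responsive beta-lactamase reporter in HEK 293T cells was used. Treatment ran 3 h at 37 C; detection used LiveBLAzer B/G FRET substrate for 2 h at room temperature.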

[17] = cAMP Responsive Elements (CRE) small molecule antagonists, cell-based qHTS assay (AID 1963591; active means well fitted inhibition curve with a large enough effect in the signal ratio in the repeat runs, not every such curve was filed as active; the % refers to the signal ratio)
Outline: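 HEK293T cells carrying a CRE-driven beta-lactamase reporter receive compound and NKH477 (0.25 uM final) for 3 h. Fluorescence from LiveBLAzer B/G FRET substrate is read after 2 h at room temperature.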

[18] = molecular target: Beta-2 adrenergic receptor (Homo sapiens) (UniProt P07550); test: Adrenergic beta2 receptor (ADRB2) small molecule antagonists, cell-based qHTS assay (AID 1963592); further: series mostly up to about 92 µM; nearly all actives have a fitted effect of over 50% in size
Sequence of Beta-2 adrenergic receptor (Homo sapiens) (P07550 whole entry, looked up): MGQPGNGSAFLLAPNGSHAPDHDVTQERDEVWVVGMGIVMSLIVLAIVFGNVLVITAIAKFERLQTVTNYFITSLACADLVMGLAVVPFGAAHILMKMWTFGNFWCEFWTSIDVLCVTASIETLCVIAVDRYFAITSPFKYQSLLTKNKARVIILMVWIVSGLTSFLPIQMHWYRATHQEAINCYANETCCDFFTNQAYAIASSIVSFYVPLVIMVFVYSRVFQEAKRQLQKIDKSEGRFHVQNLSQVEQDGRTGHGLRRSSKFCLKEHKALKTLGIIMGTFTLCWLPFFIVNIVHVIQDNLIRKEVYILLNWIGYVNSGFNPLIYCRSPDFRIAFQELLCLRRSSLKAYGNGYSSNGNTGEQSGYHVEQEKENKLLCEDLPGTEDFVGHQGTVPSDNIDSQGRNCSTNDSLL
Outline: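 Cells (CHO, stable ADRB2 overexpression) incubated 18-20hr at 37C; compounds added from DMSO; agonist mix (1nM isoproterenol, 100uM IBMX, 25uM Ro-20-1724) added; 0.5hr RT; d2-cAMP and anti-cAMP-cryptate added; 1hr RT; 665/615 nm read.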

[19] = molecular target: D(2) dopamine receptor (Homo sapiens) (UniProt P14416); test: Dopamine D2 receptor (DRD2) small molecule agonists, cell-based qHTS assay (AID 1963594); further: nearly all actives have a fitted effect of over 35% in size
Sequence of D(2) dopamine receptor (Homo sapiens) (P14416 whole entry, looked up): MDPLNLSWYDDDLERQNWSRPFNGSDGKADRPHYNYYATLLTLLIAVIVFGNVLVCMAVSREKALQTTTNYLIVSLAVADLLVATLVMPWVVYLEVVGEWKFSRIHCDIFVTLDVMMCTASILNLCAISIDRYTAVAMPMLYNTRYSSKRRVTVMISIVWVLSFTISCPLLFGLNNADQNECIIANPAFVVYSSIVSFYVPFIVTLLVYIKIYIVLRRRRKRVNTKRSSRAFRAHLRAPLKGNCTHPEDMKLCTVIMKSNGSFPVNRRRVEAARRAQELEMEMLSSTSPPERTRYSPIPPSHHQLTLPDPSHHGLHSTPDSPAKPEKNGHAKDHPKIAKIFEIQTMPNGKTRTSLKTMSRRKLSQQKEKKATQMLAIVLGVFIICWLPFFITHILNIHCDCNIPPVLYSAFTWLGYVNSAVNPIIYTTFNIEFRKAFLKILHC
Outline: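 HEK293 cells stably expressing human DRD2, pre-treated with PDE inhibitor Ro20-1724 (0.1 mM final) and compound 10 min at room temperature, then stimulated with NKH477 (200nM […]) for 30 min. cAMP read by HTRF (665/620 nm).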

[20] = molecular target: D(2) dopamine receptor (Homo sapiens) (UniProt P14416); test: Dopamine D2 receptor (DRD2) small molecule antagonists, cell-based qHTS assay (AID 1963595; active means well fitted inhibition curve with a large enough effect in the signal ratio in the repeat runs, with a control signal flat; the % refers to the signal ratio)
Outline: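 Readout: HTRF cAMP, cAMP-d2 competing with cellular cAMP for anti-cAMP cryptate, read after 1 h. Cells: DRD2-HEK293. Conditions: 0.1 mM Ro20-1724, 12 nM quinpirole, 200 nM NKH477, 30 min RT.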

Compound | Potency [1] | Potency [2] | Potency [3] | Potency [4] | Potency [5] | Potency [6] | Potency [7] | Potency [8] | Potency [9] | Potency [10] | Potency [11] | Potency [12] | Potency [13] | Potency [14] | Potency [15] | Potency [16] | Potency [17] | Potency [18] | Potency [19] | Potency [20]
COC(=O)c1c(C(F)F)nc(C(F)(F)F)c(C2=NCCS2)c1CC(C)C | inactive | inactive | inactive | inactive | inactive | inactive | inactive | inactive | inactive | inactive | inactive | inactive | inactive | inactive | inactive | inactive | inactive | inactive | inactive | inactive
CC(C)(OOC(C)(C)c1ccccc1)c1ccccc1 | inactive | 21.7 µM (active) | inactive | inactive | inactive | inactive | inactive | inactive | inactive | inactive | inactive | inactive | inactive | inactive | inactive | inactive | inactive | inactive | inactive | inactive
CC(C)(c1ccccc1)c1cc(-n2nc3ccccc3n2)c(O)c(C(C)(C)c2ccccc2)c1 | inactive | inactive | inactive | inactive | inactive | inactive | inactive | inactive | inactive | inactive | inactive | inactive | inactive | inactive | inactive | inactive | inactive | inactive | inactive | inactive
Cc1ccc(N=C=O)cc1N=C=O | inactive | 62.7 µM (active) and 48.6 µM (active) | inactive | inactive | inactive | inactive | inactive | inactive | inactive | inactive | inactive | inactive | inactive | inactive | inactive | inactive | inactive | inactive | inactive | 
O=[N+]([O-])CCO | inactive | inactive | inactive | inactive | inactive | inactive | inactive | inactive | inactive | inactive | inactive | inactive | inactive | inactive | inactive | inactive | inactive | inactive |  | inactive
Nc1ccc(Br)cc1 | inactive | 68.5 µM (active) and inactive | inactive | inactive | inactive | inactive | inactive | inactive | inactive | inactive | inactive | inactive | inactive | inactive | inactive | inactive | inactive | inactive | inactive | inactive
S=C=S | inactive | inactive | inactive | inactive | inactive | inactive | inactive | inactive | inactive | inactive | inactive | inactive | inactive | inactive | inactive | inactive | inactive | inactive | inactive | inactive
O=C(Cc1ccccc1)c1ccccc1 | inactive | inactive | inactive | inactive | inactive | inactive | inactive | inactive | inactive | inactive | inactive | inactive | inactive | inactive | inactive | inactive | inactive | inactive | inactive | inactive
